Reference: PubChem BioAssay AID1159580 (chemical genetic matrix, 2015)
Where “and” joins values, the source holds several entries; their conditions need not be identical. Equal values may be shown once. Hit rate of the full screen: of about 5,500 compounds, about 2,000 (36%) were called active. About 18% were inconclusive and are not listed. Cut-off read from the data, not from the text of the source: active = normalized growth mostly below about 0.91 (no sharp cut-off); inconclusive = no clear call, values can overlap the other calls; inactive = mostly above about 0.92. The list shows a part of the results. Where a SMILES comes first, the peptide text is derived from it. Bridges are numbered along the chain shown (N, C = ends). [ ]: non-standard residue; d: D form. The star is where a group is joined. Heptanoyl(6-Me) = CC(C)CCCCC(=O)*; Dab = NCC[CH](N)C(=O)O

Assay: chemical genetic growth profiling, strain panel (AID 1159580);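 note: tested at 20 µM; growth read once vehicle control cultures reached saturation at 30 °C; 1 = growth at the plate median or of vehicle wells; lower values mean less growth of the strain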
Details: S. cerevisiae deletion strains, growth OD
[1] = locus YHR030C, strain SLT2, stronger effect = lower value
[2] = locus YJL095W, strain BCK1, stronger effect = lower value
[3] = locus YJR066W, strain TOR1, stronger effect = lower value
[4] = locus YLR113W, strain HOG1, stronger effect = lower value
[5] = locus YNL183C, strain NPR1, stronger effect = lower value
[6] = locus YOR231W, strain MKK1, stronger effect = lower value
[7] = locus YPL256C, strain CLN2, stronger effect = lower value

Measured: normalized growth

O=C1CC[C@]23C=CC(=O)NCCCCNCCCNC(=O)/C=C/c4ccc(c2c4)O[C@@H]3C1
inactive: locus YAL021C, strain ccr4, stronger effect = lower value 1.02 | locus YAL026C, strain drs2, stronger effect = lower value 1.04 | locus YAL030W, strain snc1, stronger effect = lower value 1.01 | locus YBL061C, strain skt5, stronger effect = lower value 1.02 | locus YBR009C, strain hhf1, stronger effect = lower value 1.03 | locus YBR021W, strain FUR4, stronger effect = lower value 0.999 | locus YBR023C, strain chs3, stronger effect = lower value 1.02 | locus YBR171W, strain sec66, stronger effect = lower value 1.01 | locus YBR229C, strain ROT2, stronger effect = lower value 1.01 | locus YBR231C, strain swc5, stronger effect = lower value 1.01 | locus YBR279W, strain paf1, stronger effect = lower value 1 | locus YCL011C, strain gbp2, stronger effect = lower value 1 | locus YCL016C, strain dcc1, stronger effect = lower value 1.03 | locus YCL029C, strain bik1, stronger effect = lower value 0.997 | locus YCL061C, strain MRC1, stronger effect = lower value 1 | locus YCL069W, strain vba3, stronger effect = lower value 1.01 | locus YCR088W, strain abp1, stronger effect = lower value 1.02 | locus YDL005C, strain med2, stronger effect = lower value 1.02 | locus YDL035C, strain GPR1, stronger effect = lower value 1.05 | locus YDL040C, strain nat1, stronger effect = lower value 1 | locus YDL074C, strain BRE1, stronger effect = lower value 1.05 | locus YDL101C, strain DUN1, stronger effect = lower value 1 | locus YDL134C, strain PPH21, stronger effect = lower value 0.954 | locus YDL185W, strain tfp1, stronger effect = lower value 0.993 | locus YDL192W, strain arf1, stronger effect = lower value 1.02 | locus YDR001C, strain nth1, stronger effect = lower value 1.01 | locus YDR069C, strain doa4, stronger effect = lower value 1.03 | locus YDR101C, strain arx1, stronger effect = lower value 0.997 | locus YDR137W, strain rgp1, stronger effect = lower value 0.993 | locus YDR150W, strain NUM1, stronger effect = lower value 1.01 | locus YDR159W, strain sac3, stronger effect = lower value 1.03 | locus YDR162C, strain NBP2, stronger effect = lower value 1.02 | locus YDR195W, strain ref2 1.02 | locus YDR297W, strain sur2, stronger effect = lower value 1.01 | locus YDR318W, strain mcm21, stronger effect = lower value 1.01 | locus YDR334W, strain swr1, stronger effect = lower value 1.01 | locus YDR335W, strain msn5, stronger effect = lower value 1.03 | locus YDR388W, stronger effect = lower value 0.993 | locus YDR392W, strain spt3, stronger effect = lower value 1.01 | locus YDR502C, strain sam2, stronger effect = lower value 0.963 | locus YEL003W, strain gim4, stronger effect = lower value 1.01 | locus YEL037C, strain rad23, stronger effect = lower value 1.02 | locus YEL061C, strain CIN8 (second series), stronger effect = lower value 1.01 | locus YEL061C, strain CIN8, stronger effect = lower value 1.01 | locus YER015W, strain faa2, stronger effect = lower value 1.01 | locus YER016W, strain bim1, stronger effect = lower value 1.02 | locus YER110C, stronger effect = lower value 0.981 | locus YER111C, strain swi4, stronger effect = lower value 1.01 | locus YER155C, strain BEM2 (second series), stronger effect = lower value 1.01 | locus YER155C, strain BEM2, stronger effect = lower value 1.01 | locus YER167W, strain BCK2, stronger effect = lower value 1.02 | locus YFR010W, strain ubp6, stronger effect = lower value 1.02 | locus YGL078C, strain dbp3, stronger effect = lower value 0.987 | locus YGL086W, strain mad1, stronger effect = lower value 0.99 | locus YGL167C, strain pmr1, stronger effect = lower value 1.03 | locus YGL173C, strain kem1, stronger effect = lower value 1.02 | locus YGL227W, strain vid30, stronger effect = lower value 1.02 | locus YGL240W, strain doc1, stronger effect = lower value 1.02 | locus YGL248W, strain PDE1, stronger effect = lower value 1 | locus YGL253W, strain hxk2, stronger effect = lower value 1.02 | locus YGR135W, strain pre9, stronger effect = lower value 0.951 | locus YGR252W, strain gcn5, stronger effect = lower value 0.903 | locus YHR027C, strain rpn1, stronger effect = lower value 1 | [1] 1.05 | locus YHR079C, strain IRE1 (second series), stronger effect = lower value 0.995 | locus YHR079C, strain IRE1, stronger effect = lower value 1.04 | locus YHR094C, strain hxt1, stronger effect = lower value 0.993 | locus YHR129C, strain ARP1, stronger effect = lower value 1.01 | locus YHR142W, strain chs7, stronger effect = lower value 1.01 | locus YHR200W, strain rpn10, stronger effect = lower value 0.963 | locus YIL066C, strain RNR3, stronger effect = lower value 1.04 | locus YIL073C, strain SPO22, stronger effect = lower value 0.97 | locus YIL125W, strain kgd1, stronger effect = lower value 0.988 | locus YIR030C, strain dcg1, stronger effect = lower value 0.997 | locus YJL092W, strain hpr5, stronger effect = lower value 1.01 | locus YJL095W, strain BCK1 (second series), stronger effect = lower value 1.04 | [2] 1.01 and 1.04 | locus YJL115W, strain asf1, stronger effect = lower value 1.02 | locus YJL129C, strain trk1, stronger effect = lower value 1.01 | locus YJL134W, strain LCB3, stronger effect = lower value 1.01 | locus YJL154C, strain vps35, stronger effect = lower value 1.01 | locus YJL164C, strain tpk1, stronger effect = lower value 0.974 | locus YJL166W, strain qcr8, stronger effect = lower value 1.04 | locus YJL168C, strain set2, stronger effect = lower value 1 | locus YJL187C, strain SWE1 (second series), stronger effect = lower value 0.99 | locus YJR043C, strain POL32, stronger effect = lower value 1.04 | [3] 0.98 | locus YKL009W, strain mrt4, stronger effect = lower value 1.04 | locus YKL068W, stronger effect = lower value 0.993 | locus YKL085W, strain MDH1 (second series), stronger effect = lower value 0.997 | locus YKL085W, strain MDH1, stronger effect = lower value 0.997 | locus YKL160W, strain elf1, stronger effect = lower value 1.04 | locus YKR001C, strain vps1, stronger effect = lower value 0.977 | locus YKR026C, strain gcn3, stronger effect = lower value 1.01 | locus YKR091W, strain srl3, stronger effect = lower value 1.01 | locus YLL001W, strain dnm1, stronger effect = lower value 0.965 | locus YLL026W, stronger effect = lower value 1.01 | locus YLL041C, strain sdh2, stronger effect = lower value 1.01 | locus YLR027C, strain aat2, stronger effect = lower value 1.01 | locus YLR039C, strain RIC1, stronger effect = lower value 1.08 | locus YLR058C, strain SHM2, stronger effect = lower value 1.01 | locus YLR102C, strain apc9, stronger effect = lower value 0.985 | [4] 0.962 | locus YLR221C, strain rsa3, stronger effect = lower value 1.01 | locus YLR258W, strain gsy2, stronger effect = lower value 1.01 | locus YLR262C, strain YPT6 (second series), stronger effect = lower value 1 | locus YLR268W, strain sec22, stronger effect = lower value 1.01 | locus YLR320W, strain mms22, stronger effect = lower value 1.04 | locus YLR330W, strain CHS5, stronger effect = lower value 1.01 | locus YLR342W, strain FKS1 (second series), stronger effect = lower value 1.04 | locus YLR342W, strain FKS1, stronger effect = lower value 1 | locus YLR357W, strain rsc2, stronger effect = lower value 1.01 | locus YLR370C, strain arc18, stronger effect = lower value 1.02 | locus YLR371W, strain rom2, stronger effect = lower value 1 | locus YLR384C, strain iki3, stronger effect = lower value 1 | locus YLR418C, strain cdc73, stronger effect = lower value 0.959 | locus YML016C, strain PPZ1, stronger effect = lower value 1.01 | locus YML032C, strain rad52, stronger effect = lower value 0.993 | locus YML120C, strain ndi1, stronger effect = lower value 0.993 | locus YML124C, strain tub3, stronger effect = lower value 0.988 | locus YMR058W, strain fet3, stronger effect = lower value 1.02 | locus YMR078C, strain ctf18, stronger effect = lower value 0.986 | locus YMR125W, strain sto1, stronger effect = lower value 1 | locus YMR129W, stronger effect = lower value 1 | locus YMR205C, strain PFK2, stronger effect = lower value 1.01 | locus YMR223W, strain ubp8, stronger effect = lower value 0.969 | locus YMR231W, strain pep5, stronger effect = lower value 1.02 | locus YMR307W, strain GAS1, stronger effect = lower value 1.05 | locus YNL067W, strain RPL9B, stronger effect = lower value 0.976 | locus YNL071W, strain lat1, stronger effect = lower value 1.02 | locus YNL153C, strain GIM3, stronger effect = lower value 0.996 | [5] 0.99 | locus YNL209W, strain ssb2, stronger effect = lower value 1.01 | locus YNL233W, strain BNI4, stronger effect = lower value 0.998 | locus YNL248C, strain rpa49, stronger effect = lower value 1.03 | locus YNL250W, strain rad50, stronger effect = lower value 0.959 | locus YNL271C, strain bni1, stronger effect = lower value 0.999 | locus YNL298W, strain CLA4, stronger effect = lower value 0.997 | locus YNL307C, strain MCK1, stronger effect = lower value 0.983 | locus YNL322C, strain KRE1 (second series), stronger effect = lower value 1.01 | locus YNL322C, strain KRE1, stronger effect = lower value 1.01 | locus YNR049C, strain mso1, stronger effect = lower value 1.03 | locus YNR052C, strain pop2, stronger effect = lower value 0.972 | locus YOL006C, strain TOP1, stronger effect = lower value 1.09 | locus YOL012C, strain htz1 0.612 | locus YOL147C, strain pex11, stronger effect = lower value 0.99 | locus YOR001W, strain rrp6, stronger effect = lower value 1.03 | locus YOR061W, strain CKA2, stronger effect = lower value 1.02 | locus YOR069W, strain VPS5, stronger effect = lower value 1 | locus YOR070C, strain gyp1, stronger effect = lower value 1.02 | locus YOR080W, strain dia2, stronger effect = lower value 1.01 | locus YOR083W, strain WHI5, stronger effect = lower value 1.01 | locus YOR106W, strain vam3, stronger effect = lower value 1.01 | locus YOR136W, strain idh2, stronger effect = lower value 0.979 | locus YOR144C, strain elg1, stronger effect = lower value 0.987 | locus YOR184W, strain ser1, stronger effect = lower value 1.03 | [6] 1.03 | locus YOR265W, strain rbl2, stronger effect = lower value 0.991 | locus YOR270C, strain vph1, stronger effect = lower value 1.07 | locus YOR290C, strain snf2, stronger effect = lower value 1.01 | locus YOR316C, strain cot1, stronger effect = lower value 0.984 | locus YPL051W, strain arl3, stronger effect = lower value 1.02 | locus YPL055C, strain LGE1, stronger effect = lower value 1.04 | locus YPL078C, strain atp4, stronger effect = lower value 1.01 | locus YPL106C, strain sse1, stronger effect = lower value 1.06 | locus YPL240C, strain hsp82, stronger effect = lower value 1.01 | locus YPL241C, strain CIN2, stronger effect = lower value 1.01 | [7] 1.05 | locus YPR119W, strain clb2, stronger effect = lower value 0.992 | locus YPR141C, strain kar3, stronger effect = lower value 0.993 | locus YPR163C, strain tif3, stronger effect = lower value 0.99 | locus YPR167C, strain met16, stronger effect = lower value 0.985 | strain wtn01, stronger effect = lower value 0.99
active: locus YHR013C, strain ard1, stronger effect = lower value 1.41 [resistant]

CCC(C)C1NC(=O)C(CCN)NC(=O)C(NC(=O)C(CCN)NC(=O)C(NC(=O)C(CCN)NC(=O)CCCCC(C)C)C(C)O)CCNC(=O)C(C(C)O)NC(=O)C(CCN)NC(=O)C(CCN)NC(=O)C(C(C)CC)NC1=O (stereo unspecified) ({Heptanoyl(6-Me)}-[Dab]T[Dab][Dab][Dab]II[Dab][Dab]T; lactam 4-C; configuration not given here)
inactive: [1] 0.976 | [2] 0.985 | [3] 0.95 | [4] 0.967 | [5] 0.944 | [6] 0.971 | [7] 0.973
